{"source": "ChEMBL document CHEMBL3988442", "about": "“University of Dundee, Small-Polar-MMV Screening Library” (2021)", "note": "The campaign covered roughly 48,000 compounds. About 13,000 (27%) showed an effect of 50% or more. Some of the results follow.", "data": [{"test_system": "Wolbachia pipientis", "experiment": "Anti-Wolbachia Cell-Based Screen", "format": "functional", "set-up": "scale not given: in the data most compounds retested in dose-response had high values", "conditions": "5 µM", "units": {"Percent Effect": "%"}, "values": [{"smiles": "Cc1cncc(C2CCCN(C(=O)c3c[nH]c(=O)[nH]c3=O)C2)n1", "note": "(stereo unspecified)", "Percent Effect": -6.344}, {"smiles": "CCc1nccn1C1CCCN(C(=O)c2ccc3nnc(C)n3c2)C1", "note": "(stereo unspecified)", "Percent Effect": 92.62}, {"smiles": "CCCN(C)CC1CCN(c2ncc(Br)cn2)C1", "note": "(stereo unspecified)", "Percent Effect": -2.862}, {"smiles": "COCCN1C(=O)CC(c2cccnc2)C12CCN(C)CC2", "note": "(stereo unspecified)", "Percent Effect": 113.4}, {"smiles": "O=C(O)C(F)(F)F.O=C(c1ccco1)N1CCc2ncnc(Oc3cccnc3)c2CC1", "Percent Effect": 1.407}, {"smiles": "CCCn1ccnc1CN1C[C@@H](CN2CCCN(C)CC2)[C@@H](CO)C1", "Percent Effect": 7.413}, {"smiles": "Cc1ccc(N2C(=O)N[C@@H]3CCN(C(=O)C4CCCC4)[C@@H]3C2=O)cc1", "Percent Effect": -4.286}, {"smiles": "CO[C@@H]1CN(c2ccccc2)S(=O)(=O)[C@@]12CCN(Cc1ccccc1)C2", "Percent Effect": 116.8}, {"smiles": "c1cc(-c2nc3c(c(NCCc4c[nH]cn4)n2)CCNCC3)ccn1", "Percent Effect": 6.655}, {"smiles": "CCc1n[nH]c(C2CN(Cc3nnc(C4CC4)n3C)CCO2)n1", "note": "(stereo unspecified)", "Percent Effect": -1.784}, {"smiles": "Cc1nc([C@H]2C[C@H]3CN(C(=O)c4ccoc4C)CC[C@@H]3O2)no1", "Percent Effect": -4.157}, {"smiles": "Cc1cccc(C(=O)NCCCN2CCN(c3ccccc3)CC2)c1", "Percent Effect": 0.2933}, {"smiles": "O=C(O)C(F)(F)F.c1cnc(N2CCO[C@H]3CN(Cc4cc[nH]n4)C[C@H]32)cn1", "Percent Effect": -10.59}, {"smiles": "COC1CCN(C(=O)C2CC(=O)N(c3ccccc3Br)C2)CC1", "note": "(stereo unspecified)", "Percent Effect": -10.75}, {"smiles": "CSc1ncccc1C(=O)N1C[C@H]2CC[C@@H]1CN(CC(=O)N(C)C)C2", "Percent Effect": -12.01}, {"smiles": "CN(C)CCN1CC(C(=O)N2CCC(c3cccc(O)c3)CC2)CC1=O", "note": "(stereo unspecified)", "Percent Effect": -14.83}, {"smiles": "CN(Cc1cc[nH]n1)C(=O)C1CC(=O)N(Cc2ccncc2)C1", "note": "(stereo unspecified)", "Percent Effect": 23.6}, {"smiles": "O=C(Nc1ccccc1)C1CN(Cc2ccco2)CC12CCOCC2.O=C(O)C(F)(F)F", "note": "(stereo unspecified)", "Percent Effect": -4.746}, {"smiles": "COCCOC1CCN(C(=O)NCc2cc(C)oc2C)CC1", "Percent Effect": 6.618}, {"smiles": "CCN(c1ccc(C(=O)N2CCCC(C)C2)cc1)S(=O)(=O)CC", "note": "(stereo unspecified)", "Percent Effect": -3.775}, {"smiles": "CC(C)(C)C(O)CN1CCN(C(=O)c2cccc3[nH]ncc23)CC1", "note": "(stereo unspecified)", "Percent Effect": -4.967}, {"smiles": "CC(=O)Nc1nc(C2CCN(CC(N)=O)CC2)cs1", "Percent Effect": -6.255}, {"smiles": "CC(NCc1nnc2n1CCCC2)c1nc(Cc2ccccc2)no1", "note": "(stereo unspecified)", "Percent Effect": 8.593}, {"smiles": "Fc1cnc(N2CC[C@@H]3O[C@H](COCc4ccccn4)CC[C@@H]32)nc1.O=C(O)C(F)(F)F.O=C(O)C(F)(F)F", "Percent Effect": -8.752}, {"smiles": "Cc1ccc(NC2CCN(C(=O)c3ccc4c(c3)CCC4)CC2)nn1", "Percent Effect": 112.2}, {"smiles": "Cc1ccc(N2CC3(COCCN(Cc4ccncc4)C3)OCC2=O)s1.O=C(O)C(F)(F)F.O=C(O)C(F)(F)F", "note": "(stereo unspecified)", "Percent Effect": 7.716}, {"smiles": "O=c1c(CN2CCCCC2)coc2ccc(Cl)cc12", "Percent Effect": -1.352}, {"smiles": "Cc1cccc(-c2nc(CN3CCc4c(ncn4C)C3)no2)c1", "Percent Effect": 5.431}, {"smiles": "CN(C1CCCCC1)S(=O)(=O)NC1CCCN(c2ncccn2)C1", "note": "(stereo unspecified)", "Percent Effect": -0.1008}, {"smiles": "CC(C)=CCN1CC2(CCN(Cc3c(F)cccc3F)CC2)CC1=O", "Percent Effect": -3.567}, {"smiles": "Cc1ccc(C)c(S(=O)(=O)NC(=O)COc2cccc(C#N)c2)c1", "Percent Effect": 12.25}, {"smiles": "CC(NCCc1nccn1Cc1ccccc1)c1cccs1", "note": "(stereo unspecified)", "Percent Effect": 7.205}, {"smiles": "COc1ncccc1CNC(=O)Nc1ccc(N(C)C)nc1", "Percent Effect": 102.4}, {"smiles": "CCCN(CCc1ccccn1)C(=O)Cn1cc(C)cn1", "Percent Effect": 98.5}, {"smiles": "Cc1ccc(OCCN(C)Cc2ccc(S(=O)(=O)N(C)C)o2)cc1", "Percent Effect": 101.9}, {"smiles": "Cc1cnc(CNc2ccc(C(=O)NCc3ccco3)cc2C)o1", "Percent Effect": -1.967}, {"smiles": "CCN(CC(=O)N(C)C)C(=O)C(C)(C)c1ccc2c(c1)OCCO2", "Percent Effect": -3.526}, {"smiles": "COCCCC1(CO)CCCN(CCS(C)(=O)=O)C1", "note": "(stereo unspecified)", "Percent Effect": -5.665}, {"smiles": "O=C(C1CCN(c2ncnc3cccc(F)c23)CC1)N1CCCC1", "Percent Effect": -3.07}, {"smiles": "O=C(NCCNc1ncccn1)C1CCN(C(=O)c2ccoc2)CC1", "Percent Effect": 101.2}, {"smiles": "O=C(CCc1ccncc1)Nc1ccc(OCC2CC2)cc1", "Percent Effect": 33.82}, {"smiles": "Cc1ccc(C(=O)N2CCC3(CC2)CC(c2ccccc2)C(=O)N3)cn1.O=C(O)C(F)(F)F", "note": "(stereo unspecified)", "Percent Effect": -11.02}, {"smiles": "Cc1ocnc1C(=O)N1CCN(C(=O)CC(C)C)[C@@H]2CS(=O)(=O)C[C@@H]21", "Percent Effect": -7.127}, {"smiles": "O=C(NC1CC(=O)N(C2CC2)C1)c1cccs1", "note": "(stereo unspecified)", "Percent Effect": 3.357}, {"smiles": "O=C1NCC(C(=O)Nc2ncc(Cc3ccc(F)cc3F)s2)N1", "note": "(stereo unspecified)", "Percent Effect": 122.8}, {"smiles": "Cc1c(C2CC2)n[nH]c1NC(=O)C1CCCN(C(=O)NCC(C)C)C1", "note": "(stereo unspecified)", "Percent Effect": 117.7}, {"smiles": "CC(C)c1cc2c(O)nc(CSCC(=O)O)nc2s1", "Percent Effect": 30.38}, {"smiles": "CN(CCNC(=O)N1CCN(Cc2ccon2)CC1)c1ccccc1", "Percent Effect": -8.314}, {"smiles": "CCC(CN1CCCC1)NC(=O)C1(c2ccc(F)cc2)CC1", "note": "(stereo unspecified)", "Percent Effect": 125.8}, {"smiles": "O=C(N1CCC(Oc2ccncc2)C1)C1(c2cccc(F)c2)CC1", "note": "(stereo unspecified)", "Percent Effect": -3.42}, {"smiles": "CC(=O)N1CCC(NC(=O)c2cc(S(N)(=O)=O)ccc2C)CC1", "Percent Effect": 120.7}, {"smiles": "O=C(NCCNc1ncccn1)C1CC(=O)N(CC(F)(F)F)C1", "note": "(stereo unspecified)", "Percent Effect": 1.939}, {"smiles": "CC(=O)N1CCC(n2nccc2-c2cnc(NCCO)nc2)CC1", "Percent Effect": 90.32}, {"smiles": "O=C(NCCO)c1ccn(-c2ccc3ccccn23)n1", "Percent Effect": -13.14}, {"smiles": "Cc1ccc(CC(=O)NC2CCN(c3cccc(Cl)c3)C2)cn1", "note": "(stereo unspecified)", "Percent Effect": -6.758}, {"smiles": "Cc1cnc2n(c1=O)C(CC(=O)NCc1cccnc1)CS2", "note": "(stereo unspecified)", "Percent Effect": 115}, {"smiles": "CC(=O)N1CC(=O)N(c2cnn(C)c2)CC12CCN(CC1CC1)C2.O=C(O)C(F)(F)F", "note": "(stereo unspecified)", "Percent Effect": -1.209}, {"smiles": "O=C1CCCc2occ(C(=O)N3CCCC(O)(CO)C3)c21", "note": "(stereo unspecified)", "Percent Effect": -7.191}, {"smiles": "COCC(=O)N1CC[C@H]2C[C@@H](c3nnc(C4CC4)o3)O[C@@H]2C1", "Percent Effect": -4.608}, {"smiles": "CN1CCN(C(=O)c2ccc(=O)n(C)c2)Cc2ccccc21", "Percent Effect": -3.616}, {"smiles": "O=C(N[C@H]1CN(C2CCOCC2)C[C@@H]1C1CC1)c1ccon1", "Percent Effect": -9.557}, {"smiles": "OC1(CN2CCCC2)CCCN(Cc2ccc(F)cc2Cl)C1", "note": "(stereo unspecified)", "Percent Effect": -5.76}, {"smiles": "CCCc1nc(CN2CCCCC2Cn2cncn2)cs1", "note": "(stereo unspecified)", "Percent Effect": 92.11}, {"smiles": "O=C(O)C(F)(F)F.O=C(c1cocn1)N1CC[C@H]2OCC[C@@]2(COc2ncccc2F)C1", "Percent Effect": 4.073}, {"smiles": "CC(NC(=O)Nc1ccccc1CN1CCOCC1)c1nnc(N)s1", "note": "(stereo unspecified)", "Percent Effect": 1.041}, {"smiles": "CCN(Cc1cccc(F)c1)Cn1nc(C)c2c(C)onc2c1=O", "Percent Effect": 123.6}, {"smiles": "Cc1nnc([C@H]2C[C@H]3CN(C(=O)Cc4ccc(F)cc4)CC[C@@H]3O2)o1", "Percent Effect": -15.1}, {"smiles": "Cc1cnccc1CN1CC[C@@](C)(O)[C@H](Oc2ccccc2)C1", "Percent Effect": -3.171}, {"smiles": "Cc1cc(CN(C)C(=O)NC(C)Cc2ccco2)no1", "note": "(stereo unspecified)", "Percent Effect": 4.671}, {"smiles": "CCCC(CNc1cc(C(C)C)nc2ccnn12)N(C)C", "note": "(stereo unspecified)", "Percent Effect": -7.916}, {"smiles": "NC(=O)C1(Cc2ccc(-c3ccccc3)cc2)CCCNC1", "note": "(stereo unspecified)", "Percent Effect": 155.7}]}]}
